Data as given in the supplement of paper PMC10338343.
± gives the standard deviation.

What follows are sequences tested on MILI (PIWIL2) piRISC loaded with L1MC piRNA (26 nt) (assay: pre-steady-state target cleavage rate (min^-1); guide: L1MC piRNA 5'p-UAACUAAAUACUAUGCAAGCUGUAGG; MIWI and MILI are mouse PIWI proteins and EfPiwi is from a freshwater sponge; tags in brackets are library labels; higher = faster piRNA-guided slicing of the target). Details: auxiliary factor: 500 nM mouse GTSF1.
Protocol: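 Cleave-'n-Seq: a library of target RNAs (target site embedded in constant flanks, ACAGCATTCCGCGTTAGTGATATCCG... 5' flank; DNA-blocked outside the site) at 0.1 nM was incubated with 1 nM active mouse MILI or MIWI piRISC (synthetic 5'-monophosphorylated piRNA guide) with or without 500 nM mouse GTSF1 at 33 °C for 1 min to 16 h. Uncleaved targets were sequenced and normalised to non-target controls, and the pooled three trials were fitted to a burst-and-steady-state model to give the pre-steady-state cleavage rate (min^-1; k3 is constrained to at most 1e-4). Sequence is the target site only; target names encode pairing extent (gX:gY) and contiguous / 1-mismatch / 2-mismatch / bulge geometry. Fits with R² ≤ 0 are excluded.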

UCCUGCUUCAGCUUGCUUAGUAUUUAGUUA and UCCUGGUACAGCAUGCAUAGUAUAUAGUUA are within error of each other in “pre-steady-state target cleavage rate” value: 0.287 ± 0.011 for the first, 0.241 ± 0.038 for the second.

First: UCCUGGAUGUCCUACCAUAGUAUUUAGUAA
Second: UCCUGCAACAGCUUGCAUAGUAUUAAGUUA
The “pre-steady-state target cleavage rate” value of the first is lower: 0.021 ± 0.0077 for the first, 0.344 ± 0.039 for the second.

Compared with UCCUGGUAACAGCUUGCAUAGUAUUUAGUUA, UCCUGGAUGUCCUUGCAUAGUAAUUUAGUUA is lower in “pre-steady-state target cleavage rate” value: 0.244 ± 0.02 for the first, 0.0401 ± 0.013 for the second.

First: UCCUGCUACAGCUUGCAUAGUAUUUAGCUUA
Second: UCCUGGAACAGCUUGCAUAGUAUUAUGAAA
The “pre-steady-state target cleavage rate” value of the first is higher: 0.161 ± 0.037 for the first, 0.0563 ± 0.02 for the second.

UCCUGCUACAGCUUACAUAGUAUUUAGUUA and UCCUGCUACAGCUUGCAUAGUAUAUAGUUA are within error of each other in “pre-steady-state target cleavage rate” value: 0.274 ± 0.026 for the first, 0.227 ± 0.029 for the second.

First: UCCUGGAUGUGCUUGCAUAGCAUUUAGUUA
Second: UCCUGGAUGAGCUAGCAUAGUAUUUACUUA
The “pre-steady-state target cleavage rate” value of the first is lower: 0.0436 ± 0.012 for the first, 0.169 ± 0.042 for the second.

First: UCCUGGAUGUGCUUGCAUAGUAUUAAGUAA
Second: UCCUGGAUGACCUUGCAUAGUAUUUAGAAA
The “pre-steady-state target cleavage rate” value of the first is lower: 0.015 ± 0.0059 for the first, 0.133 ± 0.038 for the second.

UCCUGCUACAGCUUGCAUAGUAUUAUCAAA and UCCUGGAUGUCGUUGCAUAGUAUUCAGUUA are within error of each other in “pre-steady-state target cleavage rate” value: 0.0862 ± 0.026 for the first, 0.0553 ± 0.018 for the second.

UCCUGGAUGAGCUACCAUAGUAUUUAGUUA and UCCUGGAUGUCCUUGGAUAGUAUUUUGUUA are within error of each other in “pre-steady-state target cleavage rate” value: 0.101 ± 0.018 for the first, 0.139 ± 0.031 for the second.

Going from UCCUGGUACAGCUUGCAUAGUAUCUUAGUUA to UCCUGGUACAGAUUGCAUAGUAUUUAGUUA, the “pre-steady-state target cleavage rate” value rises from 0.188 ± 0.031 to 0.257 ± 0.028.

Compared with UCCUGGAUGUCGAAUCAUAGUAUUUAGUUA, UCCUGGUAGAGCUUGCAUAGUAUUUAGAUA is higher in “pre-steady-state target cleavage rate” value: 0.00554 ± 0.0026 for the first, 0.14 ± 0.025 for the second.

Going from UCCUGGAUGUCGAUGCAUAGUAGUUUAGUUA to UCCUCCCACAGCUUGCAUAGUAUUUAGUUA, the “pre-steady-state target cleavage rate” value rises from 0.0201 ± 0.005 to 0.296 ± 0.015.

For UCCUGCUACAGCUUGCAUAGUAUAUUCAAA, the “pre-steady-state target cleavage rate” value was 0.209 ± 0.059.

Same assay, conditions: auxiliary factor: none (no GTSF1)

Going from UCCUGGAUGUGCUUCCAUAGUAUUUAGAUA to UCCUGCUUCAGCUUGCUUAGUAUUUAGUUA, the “pre-steady-state target cleavage rate” value rises from under 0.0001 to 0.00807 ± 0.0021.

UCCUGGUACAGCAUGCAUAGUAUAUAGUUA and UCCUGCAACAGCUUGCAUAGUAUUAAGUUA are within error of each other in “pre-steady-state target cleavage rate” value: 0.00583 ± 0.0028 for the first, 0.00432 ± 0.0031 for the second.

Compared with UCCUGGUAACAGCUUGCAUAGUAUUUAGUUA, UCCUGGAUGUCCUUGCAUAGUAAUUUAGUUA is lower in “pre-steady-state target cleavage rate” value: 0.016 ± 0.0044 for the first, 0.00555 ± 0.0026 for the second.

UCCUGCUACAGCUUACAUAGUAUUUAGUUA and UCCUGCUACAGCUUGCAUAGUAUAUAGUUA are within error of each other in “pre-steady-state target cleavage rate” value: 0.00609 ± 0.0025 for the first, 0.00382 ± 0.0029 for the second.

UCCUGGAUGAGCUACCAUAGUAUUUAGUUA and UCCUGGAUGUCCUUGGAUAGUAUUUUGUUA are within error of each other in “pre-steady-state target cleavage rate” value: 0.00301 ± 0.0025 for the first, 0.00318 ± 0.0024 for the second.

UCCUGGUACAGCUUGCAUAGUAUCUUAGUUA and UCCUGGUACAGAUUGCAUAGUAUUUAGUUA are within error of each other in “pre-steady-state target cleavage rate” value: 0.00861 ± 0.0033 for the first, 0.0104 ± 0.0044 for the second.

UCCUGGAUGUCGAUGCAUAGUAGUUUAGUUA and UCCUCCCACAGCUUGCAUAGUAUUUAGUUA are within error of each other in “pre-steady-state target cleavage rate” value: 0.00577 ± 0.0027 for the first, 0.00691 ± 0.0024 for the second.
